Screens deposited in PubChem by several laboratories.
DUSP3 inh: blocks human VHR1 dual specificity phosphatase. P51452. recombinant VHR phosphatase, pNPP absorbance. inhibition, % at 13.3 µM. actives 0.52% (n = 290,000); in the data active = inhibition above about 50%
Target sequence (P51452 whole entry, looked up): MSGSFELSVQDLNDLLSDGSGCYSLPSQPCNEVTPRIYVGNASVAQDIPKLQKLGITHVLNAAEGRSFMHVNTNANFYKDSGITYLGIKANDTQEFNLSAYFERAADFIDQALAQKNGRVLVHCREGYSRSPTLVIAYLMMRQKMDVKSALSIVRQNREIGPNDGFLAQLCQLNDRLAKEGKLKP
Yp Topo-I inh: inhibitors of Yersinia pestis topoisomerase I | Y. pestis Topo-I cleavage product accumulation, plate reader | activity, % at 10 µM | actives 0.064% (n = 360,000) | AID 504884; in the data active = activity above about 50%, passing the limit was not always enough
CCHF vOTU inh: CCHFV vOTU protease inhibition; Pep-AMC fluorescence; inhibition, % at 11.5 µM; actives 0.55% (n = 370,000); AID 651958; in the data active = inhibition above about 30%; also: 0% = vehicle wells with enzyme and 100% = no enzyme wells
PrPC surface inh: inhibitors of human cell surface prion protein PrPC; inhibition, % at 13.8 µM; TR-FRET read-out; actives 0.43% (n = 370,000); in the data active = inhibition above about 24%; also: 0% = median of the test wells and 100% = reference compound wells
Vc quorum ag: induces V. cholerae light production without autoinducers. V. cholerae BH1578 lux reporter, luminescence, 6 h. activation, % at 18.7 µM. AID 588436. actives 0.16% (n = 350,000); in the data active = activation mostly above about 9.7%, no sharp cut-off
MazF activator: MazEF (E. coli) toxin RNase activation; P0AE70; FAM/BHQ RNA-DNA oligo cleavage fluorescence, 5 h; activation, % at 20 µM; actives 0.32% (n = 350,000); AID 504720; in the data active = activation above about 50%
Target sequence (P0AE70 whole entry, looked up): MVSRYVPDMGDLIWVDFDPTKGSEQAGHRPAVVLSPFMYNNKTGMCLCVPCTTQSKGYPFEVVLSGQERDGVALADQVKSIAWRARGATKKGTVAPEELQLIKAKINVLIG
PrPC confirm: cell surface PrPC inhibition, TR-FRET confirmation. actives 65% (n = 1,500). inhibition, % at 13.8 µM. AID 743200. cell surface PrPC level. shares compounds with PrPC surface inh; in the data active = inhibition above about 25%
LD9 tox: kills or reduces viability of LD9 cells in PrPc counter-screen; inhibition, % at 13.8 µM; shares compounds with PrPC surface inh; LD9 cells cytotoxicity, luminescence viability; actives 29% (n = 1,500); in the data active = inhibition above about 9.5%
Numbers without * were called inactive; i = inactive; . = no result shown. Hits are enriched below; roughly 1.8% of the tested compounds scored in any of these assays.

SMILES | DUSP3 inh | Yp Topo-I inh | CCHF vOTU inh | PrPC surface inh | Vc quorum ag | MazF activator | PrPC confirm | LD9 tox
Cn1c(=O)cc(OCCCC(=O)Nc2cc(C(F)(F)F)ccn2)c2ccccc21 | . | . | . | 29* | . | . | 42* | 11*
Cn1c(CNC(=O)c2ccc(F)cc2)cc2ccccc21 | 35 | -5 | -1 | 5 | i | -12 | . | .
CCCCn1c(N)c(N(CC(C)C)C(=O)c2ccc(C)c(S(=O)(=O)N3CCCCC3)c2)c(=O)[nH]c1=O | . | -1 | -5 | -4 | -2 | -4 | . | .
O=C(Nc1cccc(-c2ccc(N3CCOCC3)nn2)c1)c1ccccc1 | . | 1 | -7 | 1 | i | 12 | . | .
COc1ccc(Cn2cccc(NC(=O)Nc3cccc(OC)c3)c2=O)cc1 | 9 | 15 | 0 | 25* | 0 | -22 | 29* | -7
CCOc1cc(S(=O)(=O)n2c(C)nc3ccccc32)ccc1F | 3 | -3 | 5 | 59* | 0 | 0 | 14 | -4
O=C(CSc1nnc(-c2cccs2)o1)c1ccc2c(c1)OCO2 | . | . | 3 | -2 | . | . | . | .
O=C(NCc1ccncc1)C(=O)Nc1nc(C23CC4CC(CC(C4)C2)C3)cs1 | 2 | 25 | -6 | 35* | 0 | 2 | 36* | 2
Cn1c(=O)cc(OCCCC(=O)Nc2cc(Br)ccn2)c2ccccc21 | . | . | . | 31* | . | . | 47* | 15*
O=c1[nH]c(=O)n(Cc2ccco2)c2c1C(C(F)(F)F)(C(F)(F)F)N=C(CCc1ccccc1)N2 | 41 | 29 | 7 | 56* | i | 1 | 72* | 2
COc1cc(/C=N/NC(=O)c2ccc(CN(C)S(=O)(=O)c3ccc(C)cc3)cc2)ccc1O | 15 | 10 | 6 | 28* | -2 | 8 | 13 | -1
COc1ccc(-n2c(SCC(=O)Nc3ccc(S(=O)(=O)Nc4nccs4)cc3)nnc2-c2ccco2)cc1 | . | . | 5 | 7 | . | . | . | .
C=CCOC(=O)C1=C(C)NC(SCC(=O)N(CC)CC)=C(C#N)C1c1ccccc1 (centres undefined) | -4 | 17 | 14 | 29* | 0 | 5 | 35* | 8
COc1ccc(C2NC(=S)N(c3ccccc3)C(C)=C2C(=O)Nc2ccccc2)cc1 (centres undefined) | 11 | 4 | -2 | -4 | i | 6 | . | .
CC(Sc1ncnc2ccccc12)C(=O)Nc1ccc2c(c1)OCCO2 (centres undefined) | 21 | 27 | -9 | 43* | 0 | 5 | 28* | 4
CCOC(=O)N1CCC(NC(=O)c2cnn3c2NC(c2ccco2)CC3C(F)(F)F)CC1 (centres undefined) | 7 | -3 | 6 | 3 | 4 | -7 | . | .
COc1ccccc1NS(=O)(=O)c1ccc(C)c(C(=O)NCCCN2CCCC2=O)c1 | . | 2 | -6 | 6 | -1 | 1 | . | .
COc1cccc(Nc2c([N+](=O)[O-])cncc2[N+](=O)[O-])c1 | -3 | -4 | 15 | -23 | i | 0 | . | .
C=CC(n1cncn1)C(O)(c1ccccc1)c1ccccc1 (centres undefined) | . | 6 | -4 | -3 | 0 | 1 | . | .
COc1ccc(-c2cc(CNc3nc(NC(C)C)nc4cc(-c5ccccc5)sc34)on2)cc1 | . | 20 | 11 | 25* | 0 | . | 40* | 7
N#Cc1c(-c2ccccc2)cc(-c2ccc(O)cc2)nc1N | -15 | 4 | -17 | 1 | i | 6 | . | .
CCOC(=O)C1CCN(c2c(NCCC(C)C)c(=O)c2=O)CC1 | -7 | 0 | 18 | 3 | -1 | -11 | . | .
CCc1nnc(NC(=O)c2ccc3c(=O)n4c(nc3c2)CCC4)s1 | . | 1 | -5 | -5 | 0 | 5 | . | .
O=C(NNc1ccccc1)C(=O)NNS(=O)(=O)c1ccc(CCCl)cc1 | 20 | 4 | 7 | 27* | i | -23 | 24 | -3
CCOCc1nc(N)nc(N)c1-c1cccc(Cl)c1 | . | -5 | 6 | 26* | i | 0 | -2 | 2
